Data reported in PubChem BioAssay AID1159580 (chemical genetic matrix, 2015).
Where “and” joins values, the source holds several entries; their conditions need not be identical. Identical values can stand only once. In all, about 5,500 compounds went through this assay and about 2,000 (36%) were called active. Inconclusive results (about 18%) are left out. Cut-off read from the data, not from the text of the source: active = normalized growth mostly below about 0.91 (no sharp cut-off); inconclusive = no clear call, values can overlap the other calls; inactive = mostly above about 0.92. The list shows a part of the results.

Experiment: chemical genetic growth profiling, strain panel (AID 1159580);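 note: tested at 20 µM; growth read once vehicle control cultures reached saturation at 30 °C; 1 = growth at the plate median or of vehicle wells; lower values mean less growth of the strain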
Details: S. cerevisiae deletion strains, growth OD

Measured: normalized growth

CN(C(=O)CN(CCO)CC(=O)N(C)C(C)(C)Cc1ccccc1)C(C)(C)Cc1ccccc1
inactive: locus YAL021C, strain ccr4, stronger effect = lower value 1.01 | locus YAL026C, strain drs2, stronger effect = lower value 1.02 | locus YAL030W, strain snc1, stronger effect = lower value 1 | locus YBL061C, strain skt5, stronger effect = lower value 1.01 | locus YBR009C, strain hhf1, stronger effect = lower value 1.01 | locus YBR021W, strain FUR4, stronger effect = lower value 0.985 | locus YBR023C, strain chs3, stronger effect = lower value 1.01 | locus YBR171W, strain sec66, stronger effect = lower value 1.04 | locus YBR229C, strain ROT2, stronger effect = lower value 0.993 | locus YBR231C, strain swc5, stronger effect = lower value 1 | locus YBR279W, strain paf1, stronger effect = lower value 1.01 | locus YCL011C, strain gbp2, stronger effect = lower value 1.01 | locus YCL016C, strain dcc1, stronger effect = lower value 1.01 | locus YCL029C, strain bik1, stronger effect = lower value 0.97 | locus YCL061C, strain MRC1, stronger effect = lower value 1.02 | locus YCL069W, strain vba3, stronger effect = lower value 1.01 | locus YCR088W, strain abp1, stronger effect = lower value 1.01 | locus YDL005C, strain med2, stronger effect = lower value 1 | locus YDL035C, strain GPR1, stronger effect = lower value 0.954 | locus YDL040C, strain nat1, stronger effect = lower value 1 | locus YDL074C, strain BRE1, stronger effect = lower value 0.978 | locus YDL101C, strain DUN1, stronger effect = lower value 1 | locus YDL134C, strain PPH21, stronger effect = lower value 0.983 | locus YDL185W, strain tfp1, stronger effect = lower value 0.954 | locus YDL192W, strain arf1, stronger effect = lower value 0.98 | locus YDR001C, strain nth1, stronger effect = lower value 1.01 | locus YDR069C, strain doa4, stronger effect = lower value 1.01 | locus YDR101C, strain arx1, stronger effect = lower value 1 | locus YDR137W, strain rgp1, stronger effect = lower value 1.07 | locus YDR159W, strain sac3, stronger effect = lower value 0.998 | locus YDR162C, strain NBP2, stronger effect = lower value 0.957 | locus YDR195W, strain ref2 0.995 | locus YDR297W, strain sur2, stronger effect = lower value 1 | locus YDR318W, strain mcm21, stronger effect = lower value 0.979 | locus YDR334W, strain swr1, stronger effect = lower value 1.02 | locus YDR335W, strain msn5, stronger effect = lower value 1.01 | locus YDR388W, stronger effect = lower value 0.979 | locus YDR392W, strain spt3, stronger effect = lower value 0.981 | locus YDR502C, strain sam2, stronger effect = lower value 0.981 | locus YEL003W, strain gim4, stronger effect = lower value 1.01 | locus YEL037C, strain rad23, stronger effect = lower value 1.02 | locus YEL061C, strain CIN8 (second series), stronger effect = lower value 1.02 | locus YEL061C, strain CIN8, stronger effect = lower value 0.997 | locus YER015W, strain faa2, stronger effect = lower value 1.02 | locus YER016W, strain bim1, stronger effect = lower value 1.03 | locus YER110C, stronger effect = lower value 0.976 | locus YER111C, strain swi4, stronger effect = lower value 1.02 | locus YER155C, strain BEM2 (second series), stronger effect = lower value 1.02 | locus YER155C, strain BEM2, stronger effect = lower value 0.994 | locus YER167W, strain BCK2, stronger effect = lower value 0.987 | locus YFR010W, strain ubp6, stronger effect = lower value 1.01 | locus YGL078C, strain dbp3, stronger effect = lower value 0.983 | locus YGL086W, strain mad1, stronger effect = lower value 0.979 | locus YGL167C, strain pmr1, stronger effect = lower value 1.01 | locus YGL173C, strain kem1, stronger effect = lower value 1.02 | locus YGL227W, strain vid30, stronger effect = lower value 1.02 | locus YGL240W, strain doc1, stronger effect = lower value 0.986 | locus YGL248W, strain PDE1, stronger effect = lower value 1.01 | locus YGL253W, strain hxk2, stronger effect = lower value 1.03 | locus YGR078C, strain PAC10, stronger effect = lower value 1 | locus YGR135W, strain pre9, stronger effect = lower value 0.973 | locus YGR229C, strain SMI1, stronger effect = lower value 0.98 | locus YGR252W, strain gcn5, stronger effect = lower value 1.01 | locus YHR013C, strain ard1, stronger effect = lower value 1.04 | locus YHR027C, strain rpn1, stronger effect = lower value 1.02 | locus YHR030C, strain SLT2, stronger effect = lower value 0.985 and 0.989 | locus YHR079C, strain IRE1 (second series), stronger effect = lower value 0.975 | locus YHR079C, strain IRE1, stronger effect = lower value 0.98 | locus YHR094C, strain hxt1, stronger effect = lower value 0.99 | locus YHR129C, strain ARP1, stronger effect = lower value 0.992 | locus YHR142W, strain chs7, stronger effect = lower value 1.02 | locus YHR200W, strain rpn10, stronger effect = lower value 0.971 | locus YIL066C, strain RNR3, stronger effect = lower value 0.996 | locus YIL073C, strain SPO22, stronger effect = lower value 1.14 | locus YIL125W, strain kgd1, stronger effect = lower value 0.988 | locus YIR030C, strain dcg1, stronger effect = lower value 0.976 | locus YJL092W, strain hpr5, stronger effect = lower value 1.01 | locus YJL095W, strain BCK1 (second series), stronger effect = lower value 1.01 | locus YJL095W, strain BCK1, stronger effect = lower value 1.01 | locus YJL115W, strain asf1, stronger effect = lower value 1.02 | locus YJL129C, strain trk1, stronger effect = lower value 1.02 | locus YJL134W, strain LCB3, stronger effect = lower value 0.986 | locus YJL154C, strain vps35, stronger effect = lower value 1.01 | locus YJL164C, strain tpk1, stronger effect = lower value 1 | locus YJL166W, strain qcr8, stronger effect = lower value 1.01 | locus YJL168C, strain set2, stronger effect = lower value 0.989 | locus YJL187C, strain SWE1 (second series), stronger effect = lower value 1.01 | locus YJL187C, strain SWE1, stronger effect = lower value 1.01 | locus YJR043C, strain POL32, stronger effect = lower value 0.962
